Data taken from PubChem BioAssay AID1159580 (chemical genetic matrix, 2015).
Values joined by “and” are separate entries in the source; they are usually repeats but may differ in a detail not shown here. Equal entries are not always repeated. Among all 5,500 compounds or so, about 2,000 (36%) were called active. Inconclusive results (about 18%) are left out. No stated cut-off is given here; in the data, active means normalized growth mostly below about 0.91 (no sharp cut-off); inconclusive means no clear call, values can overlap the other calls; inactive means mostly above about 0.92. Some of the results follow.

Assay: chemical genetic growth profiling, strain panel (AID 1159580);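 further: tested at 20 µM; growth read once vehicle control cultures reached saturation at 30 °C; 1 = growth at the plate median or of vehicle wells; lower values mean less growth of the strain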
Conditions: S. cerevisiae deletion strains, growth OD

Measured: normalized growth

NC(=O)NC1NC(=O)NC1=O (configuration not stated)
inactive: locus YAL013W, strain DEP1, active compounds read low 0.994 | locus YAL021C, strain ccr4, active compounds read low 0.995 | locus YAL026C, strain drs2, active compounds read low 1 | locus YAL030W, strain snc1, active compounds read low 0.999 | locus YBL061C, strain skt5, active compounds read low 1 | locus YBR009C, strain hhf1, active compounds read low 0.999 | locus YBR021W, strain FUR4, active compounds read low 0.996 | locus YBR023C, strain chs3, active compounds read low 1 | locus YBR171W, strain sec66, active compounds read low 1.01 | locus YBR229C, strain ROT2, active compounds read low 0.987 | locus YBR231C, strain swc5, active compounds read low 0.996 | locus YBR279W, strain paf1, active compounds read low 1.01 | locus YCL011C, strain gbp2, active compounds read low 1.01 | locus YCL016C, strain dcc1, active compounds read low 1 | locus YCL029C, strain bik1, active compounds read low 0.976 | locus YCL061C, strain MRC1, active compounds read low 0.995 | locus YCL069W, strain vba3, active compounds read low 1.01 | locus YCR088W, strain abp1, active compounds read low 0.995 | locus YDL005C, strain med2, active compounds read low 1 | locus YDL035C, strain GPR1, active compounds read low 1.01 | locus YDL040C, strain nat1, active compounds read low 0.999 | locus YDL074C, strain BRE1, active compounds read low 1.01 | locus YDL101C, strain DUN1, active compounds read low 0.981 | locus YDL134C, strain PPH21, active compounds read low 0.982 | locus YDL185W, strain tfp1, active compounds read low 0.982 | locus YDL192W, strain arf1, active compounds read low 0.988 | locus YDR001C, strain nth1, active compounds read low 1.01 | locus YDR069C, strain doa4, active compounds read low 1 | locus YDR101C, strain arx1, active compounds read low 0.98 | locus YDR137W, strain rgp1, active compounds read low 0.991 | locus YDR150W, strain NUM1, active compounds read low 0.998 | locus YDR159W, strain sac3, active compounds read low 0.995 | locus YDR162C, strain NBP2, active compounds read low 0.992 | locus YDR195W, strain ref2 0.998 | locus YDR297W, strain sur2, active compounds read low 1.01 | locus YDR318W, strain mcm21, active compounds read low 0.986 | locus YDR334W, strain swr1, active compounds read low 1 | locus YDR335W, strain msn5, active compounds read low 1.01 | locus YDR388W, active compounds read low 0.979 | locus YDR392W, strain spt3, active compounds read low 0.958 | locus YDR502C, strain sam2, active compounds read low 1.02 | locus YEL003W, strain gim4, active compounds read low 1.01 | locus YEL037C, strain rad23, active compounds read low 1.01 | locus YEL061C, strain CIN8 (second series), active compounds read low 1.01 | locus YEL061C, strain CIN8, active compounds read low 1 | locus YER015W, strain faa2, active compounds read low 1 | locus YER016W, strain bim1, active compounds read low 1.01 | locus YER110C, active compounds read low 0.979 | locus YER111C, strain swi4, active compounds read low 1.01 | locus YER155C, strain BEM2 (second series), active compounds read low 1.01 | locus YER155C, strain BEM2, active compounds read low 0.997 | locus YER167W, strain BCK2, active compounds read low 1 | locus YFR010W, strain ubp6, active compounds read low 1.01 | locus YGL078C, strain dbp3, active compounds read low 0.989 | locus YGL086W, strain mad1, active compounds read low 0.999 | locus YGL167C, strain pmr1, active compounds read low 1 | locus YGL173C, strain kem1, active compounds read low 1 | locus YGL227W, strain vid30, active compounds read low 1 | locus YGL240W, strain doc1, active compounds read low 0.996 | locus YGL248W, strain PDE1, active compounds read low 0.986 | locus YGL253W, strain hxk2, active compounds read low 1 | locus YGR078C, strain PAC10, active compounds read low 0.987 | locus YGR135W, strain pre9, active compounds read low 0.998 | locus YGR229C, strain SMI1, active compounds read low 1.01 | locus YGR252W, strain gcn5, active compounds read low 1.13 | locus YHR013C, strain ard1, active compounds read low 1.01 | locus YHR027C, strain rpn1, active compounds read low 1 | locus YHR030C, strain SLT2, active compounds read low 0.994 and 1.03 | locus YHR079C, strain IRE1 (second series), active compounds read low 0.972 | locus YHR079C, strain IRE1, active compounds read low 1.02 | locus YHR094C, strain hxt1, active compounds read low 0.983 | locus YHR129C, strain ARP1, active compounds read low 0.983 | locus YHR142W, strain chs7, active compounds read low 1.01 | locus YHR200W, strain rpn10, active compounds read low 0.988 | locus YIL066C, strain RNR3, active compounds read low 0.994 | locus YIL073C, strain SPO22, active compounds read low 0.998 | locus YIL125W, strain kgd1, active compounds read low 0.999 | locus YIR030C, strain dcg1, active compounds read low 0.984 | locus YJL092W, strain hpr5, active compounds read low 1 | locus YJL095W, strain BCK1 (second series), active compounds read low 1 | locus YJL095W, strain BCK1, active compounds read low 0.98 and 1.03 | locus YJL115W, strain asf1, active compounds read low 0.997 | locus YJL129C, strain trk1, active compounds read low 0.997 | locus YJL134W, strain LCB3, active compounds read low 0.991 | locus YJL154C, strain vps35, active compounds read low 1.01 | locus YJL164C, strain tpk1, active compounds read low 1 | locus YJL166W, strain qcr8, active compounds read low 0.993 | locus YJL168C, strain set2, active compounds read low 0.98 | locus YJL187C, strain SWE1 (second series), active compounds read low 0.979 | locus YJL187C, strain SWE1, active compounds read low 1 | locus YJR043C, strain POL32, active compounds read low 0.979 | locus YJR066W, strain TOR1, active compounds read low 0.984
